Neddylation inh – inhibitors of cullin neddylation, primary screen, biochemical, TR-FRET, uHTS, NAE and Ubc12; NEDD8-conjugating enzyme Ubc12 (Homo sapiens) + NEDD8-activating enzyme E1 regulatory …; inhibition, % at 25 µM; 0.58% of 360,000 active; AID 651699, 2012; in the data active means inhibition above about 36%
Target sequence (P61081 whole entry, looked up): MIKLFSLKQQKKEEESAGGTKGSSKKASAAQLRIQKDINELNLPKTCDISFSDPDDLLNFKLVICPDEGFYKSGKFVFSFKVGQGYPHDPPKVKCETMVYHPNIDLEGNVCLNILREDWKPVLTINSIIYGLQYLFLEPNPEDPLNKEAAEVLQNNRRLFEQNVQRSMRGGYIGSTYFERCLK
Target sequence (Q13564 whole entry, looked up): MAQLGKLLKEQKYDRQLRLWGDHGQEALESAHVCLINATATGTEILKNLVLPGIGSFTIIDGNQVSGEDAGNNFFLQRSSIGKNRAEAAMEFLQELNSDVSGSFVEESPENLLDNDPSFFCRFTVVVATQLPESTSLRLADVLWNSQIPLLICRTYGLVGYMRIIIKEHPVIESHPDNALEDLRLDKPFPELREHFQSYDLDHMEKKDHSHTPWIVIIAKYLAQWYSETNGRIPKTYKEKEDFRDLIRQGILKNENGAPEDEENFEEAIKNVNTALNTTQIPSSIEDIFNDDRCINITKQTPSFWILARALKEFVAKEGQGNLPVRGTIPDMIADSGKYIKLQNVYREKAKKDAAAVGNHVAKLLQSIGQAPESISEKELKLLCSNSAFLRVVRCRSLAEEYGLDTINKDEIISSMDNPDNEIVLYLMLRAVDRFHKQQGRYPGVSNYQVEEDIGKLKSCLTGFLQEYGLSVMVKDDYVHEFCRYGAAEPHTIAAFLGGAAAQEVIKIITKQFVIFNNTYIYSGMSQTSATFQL
GRK2 inh – compounds blocking aptamer binding on GRK2 – biochemical, human GRK2, bead flow cytometry, HTS, primary screen; Beta-adrenergic receptor kinase 1 (Homo sapiens), P25098; FAM-aptamer displacement from GRK2; inhibition of aptamer binding, % at 10 µM; 0.59% of 330,000 active;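 active means inhibition of aptamer binding above 40%, roughly 3 SD of noise, on plates passing a quality check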;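 further: median bead fluorescence of bound FAM aptamer so fluorescent compounds give negative values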
HDAC3 inh – HDAC3 deacetylase inhibitors, primary screen, biochemical, fluorescence, cell-free homogeneous. Histone deacetylase 3 (Homo sapiens), O15379. AID 2718, 2010. 0.15% of 320,000 active. inhibition, % at 8.3 µM. recombinant HDAC3, fluorogenic peptide/trypsin coupled; in the data active means inhibition above about 26%, passing the limit was not always enough
Cardio protect – cardioprotection against H2O2-induced cell death, primary screen, uHTS, H9c2 cells, ATPLite luminescence; H9c2 cardiomyocytes, H2O2 injury protection, 2 h; protection from H2O2 cell death, % at 20 µM; 0.63% of 360,000 active;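 active means compounds giving at least 50% protection of heart cells from peroxide-induced death in the single-dose screen, raw or plate-pattern-corrected value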;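 further: 0% = DMSO wells with peroxide and 100% = DMSO wells without peroxide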
* marks the source's active call; other numbers are inactive results; ? = inconclusive; . = not tested or not shown. Most compounds without a hit are left out; they make up all but 1.8% or so of the library.

SMILES	Neddylation inh	GRK2 inh	HDAC3 inh	Cardio protect
O=C1C2C3C=CC(CC3)C2C(=O)N1c1cccc(Br)c1 (stereo not drawn)	0	1	-1	76*
CC(=O)Nc1cc(-c2ccccc2)cn2c(-c3cccc(C(C)=O)c3)cnc12	0	.	.	51*
COc1ccc(C(=O)n2cnc(N)n2)cc1	-4	0	71*	2
CC(=O)c1c(C)n(-c2ccccc2)c2ccc(OCC(N)=O)cc12	6	1	2	-4
COc1ccc(CN2C(=O)[C@@H]3C(c4ccccc4Cl)=NO[C@@H]3C2=O)cc1	11	4	1	2
CC1CCc2c(nc3ncnn3c2NCCN(C)C)C1 (stereo not drawn)	-6	0	-6	-3
COc1ccc(CNC(=O)C(c2ccc(C)cc2)N(Cc2cccs2)C(=O)c2ccc3c(c2)OCCO3)cc1 (stereo not drawn)	0	0	-11	61*
Cc1ccc(C(C(=O)NC2CCCC2)N(C(=O)Cc2cccs2)c2ccc3c(c2)OCCO3)cc1 (stereo not drawn)	8	1	1	10
Cc1ccc(NC(=O)CN(C)C(=O)c2cccc(S(=O)(=O)NCc3cccs3)c2)cc1	10	1	0	2
CN(C)CCCN1c2ccccc2Sc2ccccc21	3	0	-7	50*
COc1ccccc1CN(Cc1nc2ccccc2c(=O)[nH]1)S(=O)(=O)c1ccc2ccccc2c1	-99	1	5	58*
O=C(Nc1cccc2ccccc12)c1ccc(Cn2cc(Cl)cn2)cc1	0	0	2	-4
CC(=O)Nc1ccc(S(=O)(=O)Nc2nc3ccccc3nc2Nc2ccccc2)cc1	.	1	-30	4
CC(NC(=O)C1CCN(c2nnc(N3CCCC3=O)s2)CC1)c1ccccc1 (stereo not drawn)	0	3	3	2
Clc1ccc(OC2CCN(Cc3nc(CC4CC4)no3)CC2)cc1	7	2	-2	-11
O=C(CCSCCC(=O)NN=Cc1ccccc1O)NN=Cc1ccccc1O	26	.	.	58*
COc1ccc(/C=C/C(=O)OCC(=O)Nc2cc3oc4ccccc4c3cc2OC)cc1	.	0	0	.
C/C(=N\O)c1oc2ccc3c(C)cc(=O)oc3c2c1C	.	0	-1	.
COc1ccccc1NC(=O)c1cc(-c2cc(OC)c(OC)c(OC)c2)nc2ccccc12	36	1	3	66*
Cc1ccc(/C=N/Nc2ccnc3cc(Cl)ccc23)c(C)c1	45*	0	3	-24
COC(=O)c1cc(OC)c(OC)cc1NCC(=O)Nc1ccc(C)cc1	47*	0	.	4
O=C(O)c1ccc2c(=O)n3c(nc2c1)/C(=C/c1cccc(Cl)c1Cl)CC3	52*	1	-15	0
Cc1ccc(CSc2ccc3nnc(-c4cccnc4)n3n2)cc1	-32	0	1	13
O=C(N/N=C/c1ccccn1)c1cc(C2CC2)nc2ccccc12	3	0	-12	55*
COc1ccc(NC(=O)N(CCCN(C)C)Cc2cc3cc(OC)ccc3[nH]c2=O)cc1	14	0	?	51*
SMILES	Neddylation inh	GRK2 inh	HDAC3 inh	Cardio protect
COc1ccc(C(=O)N2CCOC2CNC(=O)C(=O)NCc2ccc(Cl)cc2)cc1 (stereo not drawn)	-4	0	-3	-4
COc1cc2oc3ccc(C#Cc4ccccn4)cc3c(=O)c2cc1OC	.	0	-1	66*
CN1c2ccccc2C(O)=C(C(=S)Nc2ccc(Cl)cc2)S1(=O)=O	33	61*	7	-13
Cc1nc2sc3c(c2c(=O)[nH]1)CCC3	-9	2	4	40
COc1ccccc1C1CCN(C(=O)c2ccco2)CC1	9	0	-1	1
CCOc1ccccc1NC(=O)CN1c2cccc3cccc(c23)S1(=O)=O	44*	10	0	4
Cc1[nH]n(-c2nc(-c3ccc(Cl)cc3)cs2)c(=O)c1N=Nc1ccc(O)cc1	-57	2	-9	80*
COc1ccc(OC)c(S(=O)(=O)ON2C(=O)c3ccccc3C2=O)c1	13	1	37*	1
COc1ccccc1C1OC2=C(Nc3ccc([N+](=O)[O-])cc3N2)C1=O (stereo not drawn)	-22	0	-2	-9
COc1cc(/C=C2\CC/C(=C\c3cc(OC)c(O)c(OC)c3)C2=O)cc(OC)c1O	-6	15	6	65*
CC(C)[C@H](NS(=O)(=O)c1ccccc1)C(=O)OCC(=O)Nc1cccc(S(N)(=O)=O)c1	10	71*	11	-4
Cc1csc(SCc2nc3sc4c(c3c(=O)[nH]2)CCC4)n1	0	.	.	52*
CN(C(=O)c1cc2c(cc1Br)OCO2)c1cccc2ccccc12	-15	.	.	-2
CCCCN(CCCC)CP(=O)(c1ccccc1)c1ccccc1	-3	0	-6	12
Cc1nn(-c2ccccc2)c(Cl)c1C(=O)NNC(=O)c1ccccc1O	-5	1	4	57*
CCc1ccc2[nH]c(C(=O)Nc3ccc(C)c(F)c3)cc2c1	-12	0	-3	-5
CC(=O)Nc1cc(-c2cccc(NS(C)(=O)=O)c2)cn2c(-c3cccc(C(C)=O)c3)cnc12	-6	.	.	78*
Nn1c(SCC(=O)NC(=O)Nc2ccc3c(c2)OCCO3)nnc1C1CC1	4	1	2	-5
Nc1nc(Br)c2c(F)cccc2c1-c1ccccc1	33	0	8	7
NC(=S)Nc1cccc2cc3ccccc3cc12	47*	0	-11	-5
CSc1ccc(/C=C/C(=O)OCC(=O)NCC2CCCO2)cc1 (stereo not drawn)	66*	2	.	-8
Cc1ccc(NS(=O)(=O)c2ccc3c(c2)CCN3C(=O)CCC(=O)O)cc1Cl	6	37	2	3
CN1CCN(C(=S)c2cn(Cc3ccc(Br)cc3)c3ccccc23)CC1	-3	0	-4	1
Cc1ccc(NC(=O)CC2OC(=O)c3ccccc32)cc1S(=O)(=O)N1CCOCC1 (stereo not drawn)	3	5	-3	1
C=CCN1C(=O)/C(=C/c2ccc(O)c(OC)c2)S/C1=N/c1nccs1	-16	0	1	51*
CCn1nc(C(=O)Nc2nc(-c3ccccn3)cs2)c2ccccc2c1=O	6	0	-6	79*
COc1ccc(NC(=O)c2cc(-c3ccc(C)cc3)on2)cc1OC	36	0	1	-3
Cc1ccc(CC(=O)NCCS(=O)c2ccc(C)cc2)cc1 (stereo not drawn)	-5	0	3	6
O=C1N[C@H](Cc2ccccc2)COC(=O)[C@@H](Cc2ccc(F)cc2)CC/C=C/C[C@H]1CC(=O)N(CCO)Cc1ccccc1	-25	1	29*	42
